Details in all cases: mRNA level, 48 h; actives raise or lower the signal
Read-out in assay [1]: catalase (CAT), CAT (gene 847)
Nature of the assay: LTEA_HepaRG_CAT: Life Technologies and Expression Analysis (LTEA) Assay for catalase (CAT) using HepaRG (AID 2283452).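 For AC50: TaqMan qRT-PCR signal normalized to ACTB GAPDH and POLR2A housekeeping genes.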 In a few lines:
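Differentiated HepaRG cells in serum-free induction medium were dosed 48 h in duplicate, eight half-log concentrations from 100 uM in 0.5% DMSO. Transcript measured by TaqMan qRT-PCR, normalised to ACTB/GAPDH/POLR2A, fitted bidirectionally against DMSO.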

Read-out in assay [2]: flavin-containing dimethylaniline monooxygenases 3 (FMO3), FMO3 (gene 2328)
In words: LTEA_HepaRG_FMO3: Life Technologies and Expression Analysis (LTEA) Assay for flavin-containing dimethylaniline monooxygenases 3 (FMO3) using HepaRG (AID 2283453).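 For AC50: FMO3 transcript by TaqMan qRT-PCR normalized to ACTB GAPDH and POLR2A.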 In a few lines:
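HepaRG, 48 h exposure, 8-pt half-log series from 100 uM, 0.5% DMSO vehicle, duplicates; FMO3 transcript by Fluidigm TaqMan qRT-PCR, housekeeping-normalized; gain/loss fit vs DMSO.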

Read-out in assay [3]: Cytochrome P450 (CYP1A1), CYP1A1 (gene 1543)
Nature of the assay: LTEA_HepaRG_CYP1A1: Life Technologies and Expression Analysis (LTEA) Assay for Cytochrome P450 (CYP1A1) using HepaRG (AID 2283454). In a few lines:
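HepaRG, 48 h post-plating switched to serum-free induction medium; 8-pt conc-response (top 100 uM, half-log, 0.5% DMSO), duplicates, 48 h. Lysis in RLT, TaqMan qRT-PCR for CYP1A1; gain or loss vs DMSO.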

Read-out in assay [4]: CFLAR gene, CFLAR (gene 8837)
In words: LTEA_HepaRG_CFLAR: Life Technologies and Expression Analysis (LTEA) Assay for CFLAR gene using HepaRG (AID 2283455). An outline of the steps:
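HepaRG cells were plated for 48 h, switched to serum-free induction medium, then exposed in duplicate for 48 h to 8 concentrations (top 100 uM, half-log steps, 0.5% DMSO). CFLAR mRNA was measured by qRT-PCR, normalized to ACTB, GAPDH and POLR2A.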

Read-out in assay [5]: growth arrest and DNA damage 45 (GADD45A), GADD45A (gene 1647)
In words: LTEA_HepaRG_GADD45A: Life Technologies and Expression Analysis (LTEA) Assay for growth arrest and DNA damage 45 (GADD45A) using HepaRG (AID 2283458). An outline of the steps:
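Differentiated HepaRG cells were exposed in duplicate for 48 h in serum-free induction medium to 8-point half-log concentrations up to 100 uM in 0.5% DMSO. GADD45A mRNA was measured by TaqMan qRT-PCR, normalized to ACTB, GAPDH and POLR2A, with bidirectional fitting versus DMSO.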

Read-out in assay [6]: Forkhead box O3 (FOXO3), FOXO3 (gene 2309)
Nature of the assay: LTEA_HepaRG_FOXO3: Life Technologies and Expression Analysis (LTEA) Assay for Forkhead box O3 (FOXO3) using HepaRG (AID 2283459). In a few lines: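 Differentiated human HepaRG cells in serum-free induction medium were exposed in duplicate for 48 h to eight half-log concentrations up to 100 uM in 0.5% DMSO. FOXO3 mRNA was quantified by qRT-PCR, normalized to ACTB, GAPDH and POLR2A, with bidirectional fitting versus DMSO.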

Read-out in assay [7]: ABC Transporter (ABCB1), ABCB1 (gene 5243)
Nature of the assay: LTEA_HepaRG_ABCB1: Life Technologies and Expression Analysis (LTEA) Assay for ABC Transporter (ABCB1) using HepaRG (AID 2283460). In a few lines:
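Differentiated human HepaRG cells, plated 48 h then switched to serum-free induction medium, were exposed in duplicate to eight half-log concentrations up to 100 uM in 0.5% DMSO for 48 h. ABCB1 mRNA was measured by TaqMan qRT-PCR, normalized to ACTB/GAPDH/POLR2A.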

Read-out in assay [8]: growth arrest and DNA damage 45 (GADD45B), GADD45B (gene 4616)
In words: LTEA_HepaRG_GADD45B: Life Technologies and Expression Analysis (LTEA) Assay for growth arrest and DNA damage 45 (GADD45B) using HepaRG (AID 2283461). An outline of the steps: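 HepaRG, ~100,000 cells/well, 48 h plating; serum-free induction medium; cpd 100 uM top, half-log x8, 0.5% DMSO, duplicate, 48 h; lysis in RLT, RNA isolation, qRT-PCR; norm ACTB/GAPDH/POLR2A; bidirectional fit vs DMSO.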

Read-out in assay [9]: Forkhead box O1 (FOXO1), FOXO1 (gene 2308)
In words: LTEA_HepaRG_FOXO1: Life Technologies and Expression Analysis (LTEA) Assay for Forkhead box O1 (FOXO1) using HepaRG (AID 2283456). In a few lines:
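Differentiated human HepaRG cells in serum-free induction medium were exposed in duplicate for 48 h to eight half-log concentrations (top 100 uM, 0.5% DMSO). FOXO1 mRNA was measured by TaqMan qRT-PCR, normalised to ACTB, GAPDH and POLR2A, and fitted bidirectionally against DMSO.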

In PubChem BioAssay (EPA / NIEHS) one finds outcome and AC50 data, which are given here for 15 molecules.

Several values for one entry are separate records, joined by “and”; a condition that tells them apart may be missing. Identical values can stand only once. Activity calls are given as the source filed them. Rule for the calls: active = hit-call score of the fitted dose curve at least 0.9, where 1 is the maximum; inactive = score below 0.9.

In the case of `CN(C)[C@@H]1C(=O)C(C(N)=O)=C(O)[C@@]2(O)C(=O)C3=C(O)c4c(O)cccc4[C@@](C)(O)[C@H]3[C@H](O)[C@@H]12`, the call in assay [1], in [2], in assay [4], in assay [5], in [6] and in [7] was inactive. Also, the result in [8] was inactive. Moreover, the AC50 (in general, the concentration giving half of the maximal activity seen) in assay [3] was 66.4 µM (active) and 18.3 µM (active).

On to `CCCSP(=O)(OCC)Oc1ccc(Br)cc1Cl` (stereo not given), for which the call in assay [1], in assay [2], in [4], in assay [5], in assay [6] and in [7] was inactive. In assay [8], the result was inactive. The AC50 in [3] was 29.4 µM (active).

`CC(=NC#N)N(C)Cc1ccc(Cl)nc1`: the call in assay [1], in [2], in assay [4], in [5], in [6] and in assay [7] was inactive. In addition, in assay [8], the molecule was classed as inactive. For the same molecule, in assay [3], the AC50 was 50 µM (active).

Regarding `CCCCN(CC)c1c([N+](=O)[O-])cc(C(F)(F)F)cc1[N+](=O)[O-]`, the molecule was called inactive in assay [1], in assay [2], in assay [4], in assay [5], in assay [6] and in assay [7]. The result in [8] was inactive. The AC50 in assay [3] is 35.4 µM (active).

For the molecule `CSc1nnc(C(C)(C)C)c(=O)n1N`, the outcome in [1], in assay [2], in [3], in assay [4], in [5] and in assay [6] was inactive. Moreover, the outcome in assay [7] and in assay [8] was inactive.

Regarding `Cc1ccn2nc(S(=O)(=O)Nc3c(F)cccc3F)nc2n1`, the outcome in [1], in assay [2], in assay [3], in assay [4], in assay [5] and in [6] was inactive. Moreover, the molecule was classed as inactive in assay [7] and in assay [8].

In the case of `Cc1cc(C2CC2)nc(Nc2ccccc2)n1`, the call in assay [1], in assay [2], in assay [4], in assay [5], in assay [6] and in assay [7] was inactive. In assay [8], the call was inactive. In assay [3], the AC50 was 0.52 µM (active).

With `CC(C)N(C(=O)SCC(Cl)=C(Cl)Cl)C(C)C`, the call in assay [1], in assay [2], in assay [4], in [5], in assay [6] and in [7] was inactive. Also, the call in [8] was inactive. The AC50 in [3] is 67.5 µM (active).

As for `CCNc1nc(Cl)nc(NC(C)(C)C#N)n1`, the outcome in assay [1], in assay [2], in [4], in assay [5], in [6] and in assay [7] was inactive. Besides, in assay [8], the molecule was called inactive. Further, in assay [3], the AC50 was 24.9 µM (active).

As to `COP(=O)(OC)SCn1c(=O)oc2cc(Cl)cnc21`, the molecule was called inactive in assay [1], in assay [2], in assay [4], in assay [6], in assay [7] and in [8]. The AC50 in assay [3] was 38.6 µM (active); in assay [5], 0.029 µM (active).

For the molecule `C=C(C)[C@H]1Cc2c(ccc3c2O[C@@H]2COc4cc(OC)c(OC)cc4[C@@H]2C3=O)O1`, the AC50 was 1.75 µM (active) in assay [1]; 5.89 µM (active) in assay [2]; 2.44 µM (active) in assay [3]; 6.57 µM (active) in assay [5]; 18.6 µM (active) in [7]; 16.5 µM (active) in [8]. The result in assay [4] and in assay [6] was inactive.

Regarding `CNc1cnn(-c2cccc(C(F)(F)F)c2)c(=O)c1Cl`, the result in assay [1], in [4] and in assay [5] was inactive. Also, the AC50 in assay [2] is 38.8 µM (active); in [3] it was 3.99 µM (active); in assay [6], 31.1 µM (active); in assay [7], 74.9 µM (active); in [8] it was 50 µM (active).

With `COP(=O)(OC)C(O)C(Cl)(Cl)Cl` (stereo not given), the molecule was called inactive in [1], in assay [2], in [4], in [9], in [6] and in [7]. For the same molecule, the outcome in assay [8] was inactive. For the same molecule, the AC50 in assay [5] was 0.12 µM (active).

In the case of `CN(C)NC(=O)CCC(=O)O`, the molecule was classed as inactive in assay [1], in assay [2], in assay [3], in assay [4], in [5] and in assay [6]. The call in assay [7] and in [8] was inactive.

On to `CNC(=O)Oc1cccc2c1OC(C)(C)O2`, for which the molecule was classed as inactive in assay [1], in assay [2], in assay [3], in [4], in assay [5] and in assay [6]. The molecule was classed as inactive in assay [7] and in [8].
